An excerpt weighted towards active compounds, which were near 2.3% of everything screened.
CHO-K1 Ca PAM = nonselective activator or artifact in parental CHO-K1 calcium assay; activation, % at 3 µM; 0.02% of 360,000 active; ATP EC20, Fluo-8 calcium fluorescence; 0% at ATP EC20, 100% at ATP max;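 active = activation above the run cutoff, the mean activation of all test compounds plus 3 SD, cut at about 40% in these data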;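 note: peak over basal fluorescence ratio in a 140 s read after ATP addition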
M1 antag = antagonists of human M1 muscarinic receptor; 1.3% of 360,000 active; P11229; inhibition, % at 3 µM; CHO-K1 hM1, Fluo-8 calcium fluorescence, ACh EC80 antagonist;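 active = percent inhibition above its own plate's cutoff, namely the mean of that plate's compound wells plus 3 SD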;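 note: peak over basal fluorescence ratio during 140 s after agonist addition; 0% = ACh EC80 plus DMSO and 100% = DMSO alone without agonist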
Target sequence (P11229 whole entry, looked up): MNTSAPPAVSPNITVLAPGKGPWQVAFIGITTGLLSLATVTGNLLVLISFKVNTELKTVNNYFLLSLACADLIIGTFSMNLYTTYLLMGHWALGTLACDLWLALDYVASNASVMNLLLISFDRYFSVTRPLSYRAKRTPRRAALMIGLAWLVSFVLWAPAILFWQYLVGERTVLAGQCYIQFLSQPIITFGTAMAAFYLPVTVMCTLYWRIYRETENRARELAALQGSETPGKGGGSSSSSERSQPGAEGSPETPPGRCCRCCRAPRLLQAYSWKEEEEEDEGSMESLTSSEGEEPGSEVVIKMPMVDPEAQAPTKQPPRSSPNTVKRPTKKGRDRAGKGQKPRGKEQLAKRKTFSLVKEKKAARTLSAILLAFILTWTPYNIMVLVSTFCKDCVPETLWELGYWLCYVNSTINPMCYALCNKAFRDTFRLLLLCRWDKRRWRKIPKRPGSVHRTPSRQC
CHRM1 agonist = activates human CHRM1 receptor | 0.33% of 360,000 active | CHO-K1 hM1, Fluo-8 calcium fluorescence, agonist mode; 0% DMSO, 100% acetylcholine EC100 | P11229 | activation, % at 3 µM;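 active = activation above the run's mean compound activation plus 3 SD, cut at about 16% in these data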;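 note: peak over basal fluorescence ratio within a 140 s kinetic read after compound addition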
M1 ag parental = counter-screen for M1 agonists: effect in parental CHO-K1 cells; AID 602248; 0.48% of 360,000 active; activation, % at 3 µM; Fluo-8 calcium fluorescence; scaled to maximal ATP response, vehicle zero; in the data active = activation above about 15%;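 note: untransfected CHO-K1 host cells lacking M1 receptor as counterscreen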
M1 PAM = human CHRM1 positive allosteric modulation. P11229. CHO-K1 hM1, Fluo-8 calcium fluorescence, ACh EC20; 0% = ACh EC20, 100% = maximal ACh. activation, % at 3 µM. 0.088% of 360,000 active. AID 588819; in the data active = activation above about 19%, passing the limit was not always enough
CHO-K1 Ca antag = M1 antagonist counterscreen hit in parental CHO-K1 cells. inhibition, % at 3 µM. 0.6% of 360,000 active. ATP-induced calcium, Fluo-8 fluorescence. AID 602250;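 active = inhibition above a per-plate cutoff, the plate's mean sample inhibition plus 3 SD, cut at about 24% in these data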;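 note: 0% = DMSO plus EC80 ATP and 100% = DMSO alone without ATP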
Numbers without * were called inactive.

SMILES	CHO-K1 Ca PAM	M1 antag	CHRM1 agonist	M1 ag parental	M1 PAM	CHO-K1 Ca antag
COc1ccc(C2=NOC(C(=O)NCc3cccs3)C2)cc1 (stereo not drawn)	17	56*	-2	1	7	-5
N#Cc1c(C(F)(F)F)cc(-c2ccccc2)n(N)c1=O	-5	-15	-3	3	10	31*
Fc1ccc(-[n+]2nc(Nc3ccccc3)sc2-c2c3ccccc3cc3ccccc23)cc1	15	26	19*	3	-8	-7
CC(=O)c1cnc(Nc2cccc(C)c2)s1	-4	-6	-11	0	15	-9
COc1ccc(-c2noc(=O)n2CC(=O)N2CCC(Cc3ccccc3)CC2)cc1	19	-11	0	1	7	-16
CCOc1ccc(N(CC(=O)Nc2ccccc2C(=O)N2CCCC2)S(C)(=O)=O)cc1	15	-11	-4	2	8	-13
Cc1cc(Nc2ccc(Br)cc2F)n2nc(C)nc2n1	41*	-21	-7	0	8	1
Cc1nc(CNC(=O)CC2C(=O)NCCN2Cc2cccc(Oc3ccccc3)c2)cs1 (stereo not drawn)	10	-9	-9	1	8	-12
O=C(CSc1ccc2ccccc2c1)Nc1ccncc1	-1	31*	-3	13	-12	15
Cc1ccccc1CSc1nnc(-c2ccncc2)o1	2	11	-6	24*	-12	3
COC(=O)c1ccc(C23CC4(C2)[C@H](CN(C)[C@@H]4c2ccccc2)C3c2ccc(C(F)(F)F)cc2)cc1 (stereo partly drawn)	-10	8	-8	4	-4	2
Cc1cc(C(=O)Nc2ccc(S(=O)(=O)N3CCCC3)cc2)cs1	-13	-6	-7	1	3	25*
CC(=O)c1c(C)n(CC(=O)NCc2ccco2)c2ccccc12	2	35*	-3	2	-9	-27
CCOC(=O)C1CCCCN1S(=O)(=O)c1cc2c(cc1C)NC(=O)CO2 (stereo not drawn)	3	-10	0	1	5	4
Cc1ccc(C(=O)NC(=S)NNC(=O)c2ccccc2O)cc1	3	8	-1	0	-5	-11
CN(C)c1ccc(CC(=O)N2CCCC(c3cc(C(=O)Nc4ccc5c(c4)OCO5)no3)C2)cc1 (stereo not drawn)	-1	-7	-5	4	-7	-11
Cc1cc(NC(=O)COc2c(C)cccc2C)no1	1	15	-3	4	-4	-3
CCOc1cc(/C=N/n2cnnc2)ccc1OC(=O)c1cccc([N+](=O)[O-])c1	-9	23	-1	1	-6	31*
Fc1cc(Cl)ccc1Nc1nc(NCc2ccccc2)nc2ccsc12	14	-1	-2	1	-4	-8
COCCNC(=O)C1CCCN(C(=O)c2sc(-c3ccccc3)nc2C)CC1 (stereo not drawn)	3	-11	-2	0	9	5
CN1C[C@@H]2C(c3ccc(Cl)nc3)C3(c4ccc(C#N)cc4)CC2(C3)[C@H]1c1ccccc1 (stereo partly drawn)	6	55*	-13	1	-38	-7
O=C(Nc1nnc(SCc2ccccc2F)s1)C1=COCCO1	-8	8	-4	17*	-7	10
CC(C)CC(NS(=O)(=O)OCC(Cl)(Cl)Cl)c1ccccc1 (stereo not drawn)	-5	35*	-7	-1	-21	-2
CCCCN1C[C@H](c2ccccc2)[C@@H](CC(=O)NC)C1=O	-9	-17	1	0	5	34*
COc1cc(SC)ccc1C(=O)NCCc1c[nH]c2ccccc12	11	-4	-2	3	1	0
SMILES	CHO-K1 Ca PAM	M1 antag	CHRM1 agonist	M1 ag parental	M1 PAM	CHO-K1 Ca antag
Nc1ccc2nc(CCc3ccccc3)[nH]c2c1	9	6	-9	3	-8	-4
CC(C[N+](C)(C)C)OC(=O)C1(c2ccccc2)CCCC1 (stereo not drawn)	17	93*	-5	1	-26	-11
CCCN(CCC)CCCOC(=O)c1ccc(Cl)cc1Cl	19	68*	-4	2	-21	-10
CN(CCO)C(=O)C1CCN(c2ncc(C(F)(F)F)cc2Cl)CC1	23	4	-5	4	0	-8
CC1(C)N=C(N)N=C(N)N1c1cc(Cl)ccc1Cl	21	-1	-9	0	3	0
O=C(CCN1C(=O)/C(=C/c2ccccc2)SC1=S)NCCCN1CCOCC1	-7	-10	-7	5	7	2
C[n+]1c(-c2ccccc2)cc2c(=Cc3ccc([N+](=O)[O-])cc3)c3ccccc3n21	11	42*	-8	0	-27	-12
O=C1c2cccc3c(O)ccc(c23)C(=O)N1Cc1ccco1	-4	30*	68*	65*	-23	26*
CCCNC(=S)NC1CC2CCCC(C1)N2Cc1ccc(F)cc1 (stereo not drawn)	2	48*	-9	-1	-23	0
COC(=O)c1ccc(CSc2nc3ccccc3o2)cc1	-6	10	-1	0	-1	29*
Nc1ccc(C(=O)N/N=C/c2cn(Cc3ccccc3F)c3ccccc23)cc1	-18	19	2	5	-4	-3
Cc1nc(NC(=O)CSc2nc3ccccc3s2)sc1C(=O)N(C)C	6	-20	1	3	25*	-11
CCN1/C(=C/c2sc(-c3ccccc3C)c[n+]2C)Sc2ccccc21	-2	48*	-1	11	-17	34*
CCOC(=O)C1(Cc2ccc(OC)cc2)CCN(S(C)(=O)=O)CC1	6	1	-2	1	4	-11
CCc1ccc(NC(=O)c2nc(S(=O)(=O)Cc3ccccc3)ncc2Cl)cc1	-16	31	-5	1	-12	30*

Screens as filed in PubChem.
